Screening data (PubChem)
CtBP-E1A inh – inhibitors of CtBP/E1A interaction; AlphaScreen GST-E1A/His-CtBP binding, 1536-well; active compounds read low; activity change, % (no concentration beside the values); 340,000 compounds, 0.49% hits; AID 651724; in the data active = activity change below about -65%; inconclusive = mostly about -30% to -63%
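AlphaScreen with 125 nM GST-E1A and 125 nM His-CtBP (5X stocks) in Tris pH 8.0, 300 mM NaCl, BSA, Tween 20, TCEP. Compounds preincubated 2 h at 37 deg C, then glutathione donor/nickel acceptor beads added for 1 h at 37 deg C in dark.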
JMJD2A Tudor – JMJD2A Tudor domain (human) inhibition | 390,000 compounds, 4.4% hits | O75164 | AlphaScreen JMJD2A-Tudor / H3K4me3 peptide binding | AID 504339 | Potency, µM (top dose mostly 114 µM), hits mostly inhibitors; also: nearly all actives have a fitted effect of over 50% in size
Six1-Eya2 blk – blocks human Six1 binding to Eya2; Q15475+O00167; AlphaScreen GST-Six1/His-Eya2 binding, biochemical; active compounds read low; activity change, % (concentration not given with the values); 360,000 compounds, 0.56% hits; AID 651725; in the data active = activity change below about -65%; inconclusive = mostly about -30% to -63%
Target sequence (O00167 whole entry, looked up): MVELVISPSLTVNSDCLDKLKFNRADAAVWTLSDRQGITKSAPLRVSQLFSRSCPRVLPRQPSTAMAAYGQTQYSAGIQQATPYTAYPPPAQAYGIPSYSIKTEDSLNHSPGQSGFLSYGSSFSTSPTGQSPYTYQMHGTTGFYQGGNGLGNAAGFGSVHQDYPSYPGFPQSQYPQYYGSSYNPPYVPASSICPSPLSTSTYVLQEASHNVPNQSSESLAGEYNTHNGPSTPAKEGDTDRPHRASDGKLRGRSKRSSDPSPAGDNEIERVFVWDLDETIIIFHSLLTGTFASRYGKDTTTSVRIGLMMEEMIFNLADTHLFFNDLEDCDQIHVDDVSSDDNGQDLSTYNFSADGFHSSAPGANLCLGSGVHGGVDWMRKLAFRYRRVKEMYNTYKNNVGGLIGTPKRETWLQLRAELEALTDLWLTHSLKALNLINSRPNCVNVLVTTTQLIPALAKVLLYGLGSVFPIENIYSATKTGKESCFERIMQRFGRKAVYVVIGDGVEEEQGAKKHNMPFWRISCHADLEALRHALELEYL
Target sequence (Q15475 whole entry, looked up): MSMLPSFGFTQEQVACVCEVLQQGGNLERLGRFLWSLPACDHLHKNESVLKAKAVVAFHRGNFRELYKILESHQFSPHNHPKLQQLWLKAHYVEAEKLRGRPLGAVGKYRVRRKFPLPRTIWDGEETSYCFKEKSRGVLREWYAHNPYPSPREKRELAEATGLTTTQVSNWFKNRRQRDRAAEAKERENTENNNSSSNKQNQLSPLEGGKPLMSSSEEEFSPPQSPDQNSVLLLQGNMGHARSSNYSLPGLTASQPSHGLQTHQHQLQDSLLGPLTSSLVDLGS
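AlphaScreen with GST-Six1 and His-Eya2 (5X mix: 250 nM and 500 nM), glutathione donor and nickel acceptor beads; buffer 50 mM Tris pH 8.0, 300 mM NaCl, 1 mM TCEP; 1 h at 37 C in the dark.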
G9a inh – inhibitors of human histone lysine methyltransferase G9a | Potency, µM (doses to about 102 µM), hits mostly inhibitors | 350,000 compounds, 8.8% hits | G9a H3K9 monomethylation, AlphaScreen, 2 h | Q96KQ7; also: nearly all actives have a fitted effect of over 75% in size
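Readings reflect AlphaScreen signal from monomethyl-H3K9 antibody detection. HMT at 20 nM; substrate b-H3K9 500 nM; cofactor SAM 20 uM; 2 h RT reaction; compounds tested as titrations in qHTS with 15 min preincubation.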
BAZ2B inh – blocks human BAZ2B; Q9UIF8; AlphaScreen BAZ2B-H3K14Ac peptide displacement; Potency, µM (titrated, usually from 114 µM), usual class: inhibitors; 360,000 compounds, 4.4% hits; also: nearly all actives have a fitted effect of over 60% in size
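Complex of BAZ2B and biotin-H3K14Ac (50 nM apiece) forms over 30 min at RT, then faces library compounds up to 110 uM for another 30 min; AlphaScreen beads added, 20 min dark incubation, luminescence read.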
HP1b binding inh – HP1-beta chromodomain-methylated histone interaction inhibition; AID 540317; 390,000 compounds, 0.56% hits; Potency, µM (doses to about 114 µM), actives largely listed as inhibitors; AlphaScreen HP1-beta / biotin-H3K9me3 peptide binding; P83916; also: nearly all actives have a fitted effect of over 70% in size
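HP1-beta protein (50 nM final) preincubated 30 min at room temperature with biotinylated H3(1-18)K9me3 peptide (50 nM) in PBS pH 7.4, 0.01% Tween-20, then compound added for 30 min. AlphaScreen streptavidin donor/nickel chelate acceptor beads (10 ug/mL final), 30 min dark, luminescence read.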
Large screens that a line does not name were inactive. The list is not random: actives were taken first. Their share in the collection is about 10%. Unless noted, calls follow the shape of the dose curve; as a rule, active = well fitted inhibition curve with a large enough effect; inconclusive = small, poorly fitted or top-dose-only effect; inactive = no such curve, though single readings can be large or run the other way.

CN(C(=O)CSc1nnc(NCc2ccccc2)s1)C1CCS(=O)(=O)C1 (stereo not drawn)	G9a inh 50µM
NCCSC1CC(=O)N(Cc2ccc(F)cc2)C1=O (stereo not drawn)	G9a inh 40µM
CC(=O)Nc1sc2c(c1C(c1ccc(Cl)cc1)N1CCOCC1)CCCC2 (stereo not drawn)	JMJD2A Tudor inconclusive, G9a inh 45µM, BAZ2B inh inconclusive, HP1b binding inh inconclusive
O=C(NN1C(=O)C2C3C=CC(O3)C2C1=O)c1cccc(O)c1 (stereo not drawn)	G9a inh 7.9µM
CN(Cc1ccccc1)c1ccc(-c2nc(-c3ccncc3)no2)cc1[N+](=O)[O-]	none (no result: CtBP-E1A inh, Six1-Eya2 blk)
COc1ccc(S(=O)(=O)N2CCN(Cc3ccc4c(c3)OCO4)CC2)cc1	BAZ2B inh inconclusive
COc1cc(/C=C/c2cccc[n+]2C)ccc1OCC(=O)Nc1ccccc1	G9a inh 45µM
Cc1ccc(-n2nc(C)c3nc(CCC(=O)Nc4cccc(C)c4C)c(=O)n(C)c32)cc1	none (no result: CtBP-E1A inh, Six1-Eya2 blk)
N#C/C(=C/c1ccc(OCc2ccccc2)cc1)C(=O)NC1CCCCC1	none
NCCCNC(=O)c1ccc(/C=N/O)nc1	JMJD2A Tudor 8.91µM, G9a inh 2.82µM, BAZ2B inh 22.4µM
Cc1ccc(S(=O)(=O)NN2C(=O)/C(=C\c3ccc(Cl)cc3)SC2=S)cc1	none
O=C(/C=C/c1c[nH]c2ccccc12)c1ccccc1	none
Nc1cc(C(F)(F)F)ccc1Nc1ccccc1	BAZ2B inh 50µM (no result: CtBP-E1A inh)
COc1ccc(N2CCN(CC(O)COC(C)(C)C)CC2)cc1 (stereo not drawn)	JMJD2A Tudor 18µM, G9a inh 10µM, BAZ2B inh 45µM, HP1b binding inh inconclusive (no result: CtBP-E1A inh)
Nc1nnc(-c2ccc(Cl)c([N+](=O)[O-])c2)s1	G9a inh 45µM (no result: CtBP-E1A inh)
CCOc1ccc(NC(=O)c2ccc3c(=O)n4nc(Nc5ccccc5C)sc4nc3c2)cc1	G9a inh inconclusive (no result: CtBP-E1A inh, Six1-Eya2 blk)
O=C1Nc2ccccc2OC1CC(=O)N1CCOCC1 (stereo not drawn)	none
CCOc1ccc(NCc2nc3ccccc3n2CCOc2ccccc2)cc1	JMJD2A Tudor 18µM, Six1-Eya2 blk inconclusive, G9a inh 32µM, BAZ2B inh 11µM
COc1ccc(OC)c(NC(=O)c2cc3sccc3n2C)c1	JMJD2A Tudor inconclusive, G9a inh 50µM, BAZ2B inh inconclusive
O=C(Nc1cccc(C(=O)N2CCOCC2)c1)c1ncn[nH]1	JMJD2A Tudor 28µM, Six1-Eya2 blk inconclusive, BAZ2B inh 20µM
COc1ccc(C2C3=C(CC(C)(C)CC3=O)OC(N)=C2[N+](=O)[O-])cc1 (stereo not drawn)	G9a inh inconclusive (no result: CtBP-E1A inh)
COc1cc2c(cc1OC)C(c1ccc(O)cc1)NCC2 (stereo not drawn)	none
Cc1nn(-c2ccccc2)c2c1N(CC(=O)N1CCN(c3ccccc3F)CC1)C(=O)CS2	BAZ2B inh inconclusive (no result: CtBP-E1A inh, Six1-Eya2 blk)
COc1cccc(NS(=O)(=O)c2ccc3c(c2)CCC(=O)N3)c1	none (no result: CtBP-E1A inh, Six1-Eya2 blk, G9a inh, BAZ2B inh, HP1b binding inh)
CCN(CC)CCn1c2ccccc2c(=O)c2c(O)ccc(O)c21	JMJD2A Tudor 44.7µM, Six1-Eya2 blk -68.8, HP1b binding inh 39.8µM (no result: G9a inh, BAZ2B inh)
COc1ccccc1CNc1nc(-c2ccoc2)nc2ccccc12	none (no result: CtBP-E1A inh, JMJD2A Tudor, Six1-Eya2 blk, BAZ2B inh, HP1b binding inh)
O=C(N/N=C/C(Br)=C\c1ccccc1)c1cccs1	CtBP-E1A inh -81 (no result: G9a inh)
Cc1cc(Cl)cc(Cl)c1OCCCCN(C)C	JMJD2A Tudor 45µM, G9a inh 8.9µM, HP1b binding inh inconclusive
CC(C)NC(=O)C(=O)NC1CCCCCC1	none
CC(C)(C)c1ccc(C(=O)NC2(C(F)(F)F)NC(=O)N(CCc3ccccc3)C2=O)cc1 (stereo not drawn)	none (no result: CtBP-E1A inh, Six1-Eya2 blk)
Cc1cccc(-c2nn3c(=O)cc(CN4CCN(S(=O)(=O)c5ccc(Cl)cc5)CC4)nc3s2)c1	none (no result: CtBP-E1A inh, Six1-Eya2 blk)
COc1ccc(NC(=O)C2=C(C)Nc3ncnn3C2c2cccn2C)cc1 (stereo not drawn)	none (no result: CtBP-E1A inh, Six1-Eya2 blk)
